The record followed here is PubChem BioAssay (NCI).

Some test systems named below: T-47D breast; BT-549 breast; MDA-MB-435 melanoma; SW-620 colon; MCF7 breast; HCT-116 colon; HCC-2998 colon; KM12 colon.
Assay in all cases: NCI-60 one-dose screen, 48 h (100 = growth as untreated, 0 = no growth, -100 = all killed)
What all share (conditions): 10 µM unless noted

Compounds without any hit were thinned out: in the full panel of roughly 83,000, 20% have a hit.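 How to read the values: 0–100, growth inhibition (40 = 60% inhibited); 0, no net growth; -100 to 0, cell death (-40 = 40% of starting cells died; -100 = all dead).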 A number with no mark means an inactive call. Activity calls are given as the source filed them. The calls were made as follows: active = growth percent below 10; inactive = the rest.

Consider `COc1ccc(-c2cnnn2-c2nonc2-n2cccc2)cc1`, for which the growth is 44.8% with T-47D breast; 47.6% in the experiment with BT-549 breast; -44.1% (active) in the experiment with MDA-MB-435 melanoma; 19.1% in the experiment with SW-620 colon; 14.5% in the experiment on MCF7 breast; 8.3% (active) in the experiment with HCT-116 colon. The growth is 6.73% (active) with HCC-2998 colon and 3.78% (active) in the experiment on KM12 colon.

On to `O=S(=O)(Nc1ccc2ccccc2c1)N1CCCCC1`, for which the growth with T-47D breast was 50.3%; in the experiment with BT-549 breast it was 47.3%; in the experiment on MDA-MB-435 melanoma it was -0.27% (active); in the experiment with SW-620 colon, 41%; with MCF7 breast it was 49%; in the experiment on HCT-116 colon, 55%. In addition, the growth in the experiment on HCC-2998 colon is 45.3%; in the experiment on KM12 colon, 39.7%.

Take `Cc1ccccc1NC(=O)c1sc2nc3c(cc2c1N)C(=O)CCC3`: the growth in the experiment on T-47D breast is 43.9%; with BT-549 breast, 55.6%; with MDA-MB-435 melanoma it was -12.9% (active); with SW-620 colon, 25.4%; in the experiment with MCF7 breast, 21.7%; in the experiment on HCT-116 colon, 34.5%. Also, the growth in the experiment with HCC-2998 colon is 67%; in the experiment with KM12 colon, 19.2%.

Take `CCCCCN(CCCCC)C(=O)C(CCC(=O)O)NC(=O)c1ccc(Cl)c(Cl)c1` (centres undefined): the growth with T-47D breast is 102%; in the experiment on BT-549 breast, 132%; with MDA-MB-435 melanoma, 112%; in the experiment with SW-620 colon, 106%; in the experiment with MCF7 breast it was 96.7%; with HCT-116 colon, 112%. For the same molecule, the growth in the experiment on HCC-2998 colon was 113%; in the experiment with KM12 colon it was 114%.

On to `O=C(CCCN1CCC(O)(c2ccc(Br)cc2)CC1)c1ccc(F)cc1`, for which the growth in the experiment on T-47D breast was 70.5%; in the experiment with BT-549 breast it was 60.6%; with MDA-MB-435 melanoma it was 65.4%; with SW-620 colon, 78.1%; with MCF7 breast, 70.4%; with HCT-116 colon it was 38.9%. The values for the growth with HCC-2998 colon and in the experiment with KM12 colon were 71% and 83.5%, respectively.

In the case of `COc1ccc2nc(-c3ccc(-c4noc(-c5ccc(Cl)cc5)n4)cc3)[nH]c2c1`, the growth in the experiment on T-47D breast was 67.3%; in the experiment on BT-549 breast it was 74.8%; with MDA-MB-435 melanoma it was 60.2%; in the experiment on SW-620 colon, 49.6%; in the experiment with MCF7 breast, 46.4%; in the experiment on HCT-116 colon it was 51.3%. Further, the growth was 93.6% in the experiment on HCC-2998 colon and 53.3% with KM12 colon.

For `NC(=O)c1ccc[n+](Cc2ccccc2)c1`, the growth in the experiment on T-47D breast is 106%; in the experiment on BT-549 breast, 118%; in the experiment with MDA-MB-435 melanoma, 98.2%; in the experiment with SW-620 colon it was 102%; with MCF7 breast, 103%; in the experiment on HCT-116 colon, 99.9%. Further, the growth in the experiment with HCC-2998 colon and in the experiment with KM12 colon was 102% each time.

As for `COc1cc(Nc2ncccc2/C=C/C(=O)c2cc(OC)c(OC)c(OC)c2)cc(OC)c1OC`, the growth was 34.1% in the experiment with T-47D breast; 100% in the experiment with BT-549 breast; 61.4% with MDA-MB-435 melanoma; 71.9% with SW-620 colon; 9.35% (active) in the experiment with MCF7 breast; 60.6% in the experiment with HCT-116 colon. Besides, the growth in the experiment with HCC-2998 colon is 93.5%; in the experiment on KM12 colon it was 71.1%.

For the molecule `CC[C@]1(O)C[C@H]2CN(CCc3c([nH]c4ccccc34)C(C(=O)OC)(c3cc4c(cc3OC)N(C)[C@H]3[C@@](O)(C(=O)OC)[C@H](OC(C)=O)[C@]5(CC)[C@@H]6C[C@@H]6CN6CC[C@]43[C@@H]65)C2)C1` (some centres undefined), the growth in the experiment on T-47D breast was 65.6%; with BT-549 breast it was -47.2% (active); in the experiment on MDA-MB-435 melanoma, -12.8% (active); in the experiment on SW-620 colon, 31.6%; with MCF7 breast, 4.81% (active); with HCT-116 colon, -22.4% (active). Besides, the growth in the experiment with HCC-2998 colon was 2.47% (active); with KM12 colon it was 12%.

In the case of `O=C(Nc1ccc(Br)cc1)Nc1cccc(Br)c1`, the growth in the experiment with T-47D breast was -10.5% (active); in the experiment on BT-549 breast, 58.2%; with MDA-MB-435 melanoma, 47.4%; in the experiment with SW-620 colon, 29%; in the experiment on MCF7 breast, 13.3%; in the experiment with HCT-116 colon, 27.5%. Also, the growth with HCC-2998 colon was 27.6%; in the experiment on KM12 colon, 13.2%.

On to `CC1OC(n2c3ccccc3c3c4c(c5c6ccccc6[nH]c5c32)C(=O)N(CCN2CCOCC2)C4=O)CC(O)C1O` (centres undefined), for which the growth was 11% in the experiment on T-47D breast; 36.9% in the experiment on BT-549 breast; 41.5% in the experiment with MDA-MB-435 melanoma; 27.8% in the experiment on SW-620 colon; 13.3% with MCF7 breast; 24.3% with HCT-116 colon. For the same molecule, the values for the growth in the experiment with HCC-2998 colon and with KM12 colon were 30% and 30.7%, respectively.

As for `COc1cnc2c(c1)C(=O)c1c-2n(CCCN2CCNCC2)c(=O)c2cc(Cl)ccc12`, the growth with T-47D breast is 58.8%; in the experiment on BT-549 breast, 45.7%; in the experiment on MDA-MB-435 melanoma it was 0.312% (active); in the experiment with SW-620 colon, -84.5% (active); in the experiment on MCF7 breast it was -74.9% (active); with HCT-116 colon, -100% (active). Moreover, the values for the growth in the experiment on HCC-2998 colon and in the experiment with KM12 colon were 54.4% and 11.8%, respectively.

For `CCCCCCCCN=C(NCCCCCCCC)SCc1cccc2ccccc12`, the growth in the experiment on T-47D breast is -97.5% (active); in the experiment on BT-549 breast, -74.8% (active); with MDA-MB-435 melanoma, -95.6% (active); in the experiment on SW-620 colon, -91.6% (active); in the experiment with MCF7 breast it was -88.9% (active); with HCT-116 colon, -83.3% (active). For the same molecule, the growth in the experiment with HCC-2998 colon is -96.4% (active); in the experiment on KM12 colon, -94.1% (active).
